This is an account of results in PubChem BioAssay (EPA / NIEHS).

Values joined by “and” are separate entries in the source; they are usually repeats but may differ in a detail not shown here. Equal values may be shown once. The source holds several records for some structures; these can differ, active in one and inactive in another. Active and inactive are the calls of the source. How the source made its calls: active means hit-call score of the fitted dose curve at least 0.9, where 1 is the maximum; inactive means score below 0.9.

What is called AC50 is the concentration giving half of the maximal activity seen.

Read-out in the assay: Macrophage colony-stimulating factor (MCSF), CSF1 (gene 1435)
Nature of the assay: BSK_IMphg_MCSF: BioMAP Diversity Plus: IMphg Assay for Macrophage colony-stimulating factor (MCSF) Biomarker Activity (AID 2284293). The conditions noted are these: primary human endothelial cells with macrophages. The procedure: BSK_IMphg is a cell-based, multiplexed-readout assay that uses venular endothelial cells and macrophages, a human vascular primary cell, with measurements taken at 24 hours after chemical dosing in a microplate: 96-well plate.BSK_IMphg_MCSF is an assay component measured in the BSK_IMphg assay. It measures M-CSF antibody related to regulation of gene expression using ELISA technology.Data from the assay component BSK_IMphg_MCSF was analyzed at the endpoint, BSK_IMphg_MCSF, in the positive analysis fitting direction relative to DMSO as the negative control and baseline of activity. Using a type of binding reporter, gain or loss-of-signal activity can be used to understand protein changes. To generalize the intended target to other relatable targets, this assay endpoint is annotated to the 'cytokine' intended target family, where the subfamily is 'colony stimulating factor'.
The levels of cell surface (or secreted, indicated by the prefix "s") biomarker endpoints were measured by ELISA. Overt cytotoxicity to cells in confluent adherent cultures (all systems other than the BT system) was assessed by measuring total protein levels using sulforhodamine B (SRB) staining in parallel cultures at the time of biomarker measurements, indicated as SRB endpoints. For proliferation assays for adherent cell types, individual cell types are cultured at sub-confluence and relative cell numbers quantified by SRB staining at time points optimized for each system (48 h: 3C and CASM3C systems; 72 h: BT and HDF3CGF systems; 96 h: SAg system). SRB was performed by staining cells with 0.1% SRB after fixation with 10% TCA and reading wells at 560 nm.Viability and proliferation of PBMC (T cells) was quantified by Alamar Blue reduction for the SAg and BT systems. For PBMC viability (referred to as PBMC Cytotoxicity within the assay endpoint names), cells were plated (75,000/well in a 96-well plate) and then chemical samples added for 1 h before addition of activators, SEB and TSST-1 (20 ng/mL final concentration each). Cells were incubated for 90 h. Then, Alamar Blue (20 uL/well) (Invitrogen, Cat DAL1100) was added for 6 h, and the plates were read with a fluorescence microplate reader at 546/580 nm (excitation/emission). For PBMC proliferation, cells were plated and activated as above but incubated for only 16 h prior to addition of Alamar Blue. Plates were read after 6 h.
For `OCC(F)(F)OC(F)(F)C(F)(F)OC(F)(F)CO`, the outcome was inactive.

`O=C(O)C=CC(F)(C(F)(F)F)C(F)(F)F`: the outcome was inactive. With `NC(=O)C(F)(F)C(F)(F)F`, the result was inactive.

In the case of `CC(O)C(F)(F)C(F)(F)F` (stereo unspecified), the result was inactive.

In the case of `FC(F)(F)C(F)(C(F)(F)F)C(F)(F)C(F)(F)CC1CO1` (stereo unspecified), the outcome was inactive.

For `O=C(O)C(F)(OC(F)(F)C(F)(F)C(F)(F)F)C(F)(F)F` (stereo unspecified), the result was inactive and the AC50 was 220 nM (active). As to `COC(=O)C(F)(F)C(F)(F)OC(F)(C(F)(F)F)C(F)(F)OC(F)=C(F)F` (stereo unspecified), the result was inactive. Consider `OCC(F)(F)OC(F)(F)C(F)(F)OC(F)(F)C(F)(F)OC(F)(F)CO`, for which the outcome was inactive and the AC50 was 24700 nM (active). Regarding `O=C(O)C(F)(F)OC(F)(F)C(F)(F)OC(F)(F)F`, the outcome was inactive.

Take `O=C(O)C(F)(F)OC(F)(F)C(F)(F)OC(F)(F)C(=O)O`: the result was inactive. For `OCC(F)(F)OC(F)(F)C(F)(F)OC(F)(F)C(F)(F)OC(F)(F)F`, the AC50 is 43 µM (active) and 18.8 µM (active). With `O=S(=O)(F)C(F)(F)C(F)(F)C(F)(F)C(F)(F)C(F)(F)C(F)(F)C(F)(F)C(F)(F)F`, the outcome was inactive. On to `C=CC(=O)OCC(F)(F)C(F)F`, for which the result was inactive. On to `O=C(O)C(F)(F)C(F)(F)C(=O)O`, for which the result was inactive.
